Smad3 inh: blocks human Smad3 binding to FoxH1 peptide; P84022; TR-FRET Smad3/Dy647-FoxH1 peptide binding, europium anti-His; inhibition, % at 25 µM; 0.29% of 88,000 active; AID 630;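 active means compounds that reduce the energy-transfer binding signal between the protein and its labelled peptide by more than half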;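 further: 0% = Smad3 plus labelled peptide maximal FRET and 100% = peptide-only background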
GALR2 agonist: GALR2 (human) receptor agonism. GALR2-expressing cells, agonist activation read-out. 0.48% of 140,000 active. O43603. activation, % (concentration not given with the values). AID 803; in the data active means activation above about 5%, passing the limit was not always enough;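 further: 0% = vehicle buffer wells and 100% = reference agonist at full effect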
Target sequence (O43603 whole entry, looked up): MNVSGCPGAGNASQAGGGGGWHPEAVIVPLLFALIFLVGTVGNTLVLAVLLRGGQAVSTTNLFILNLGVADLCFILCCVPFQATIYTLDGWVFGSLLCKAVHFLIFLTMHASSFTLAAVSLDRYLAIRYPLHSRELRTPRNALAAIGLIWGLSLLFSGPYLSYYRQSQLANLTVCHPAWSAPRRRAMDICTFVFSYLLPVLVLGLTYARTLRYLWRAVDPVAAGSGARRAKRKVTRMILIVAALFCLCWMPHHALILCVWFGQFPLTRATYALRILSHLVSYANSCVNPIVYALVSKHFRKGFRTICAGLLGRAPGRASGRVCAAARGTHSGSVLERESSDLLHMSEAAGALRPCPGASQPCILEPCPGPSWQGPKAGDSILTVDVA
GALR2 blocker: blocks the human galanin receptor 2 | 0.39% of 140,000 active | GALR2-expressing cells, antagonist mode | O43603 | inhibition, % at 4 µM; in the data active means inhibition above about 27%;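 further: cells stimulated with galanin 1-16 at roughly its EC80; 0% = agonist challenge control and 100% = basal control without agonist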
S1P2 antag: blocks the human S1P2 receptor | 0.21% of 97,000 active | cell-based S1P2 antagonist assay, inhibition at 5 uM | O95136 | inhibition, % at 5 µM; in the data active means inhibition above about 45%;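 further: CRE beta-lactamase reporter cells expressing human S1P2 stimulated with S1P; 0% = agonist at EC80 alone and 100% = agonist plus reference antagonist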
S1P2 ag: agonists of human S1P2 receptor; O95136; S1P2-expressing cell line, agonist reporter read-out; 0.46% of 97,000 active; activation, % at 4.5 µM; AID 729; in the data active means activation above about 16%;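 further: 0% = vehicle low control and 100% = maximal reference agonist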
Candida biofilm: kills Candida albicans biofilms. C. albicans biofilm + clotrimazole, Alamar Blue. inhibition, % at 6 µM. 0.14% of 85,000 active. AID 834;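 active means inhibition above 20%; inactive means inhibition below 20%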;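 further: preformed 24 hr biofilms exposed to compound for 48 hr; 0% = biofilm without compound and 100% = blank killed by clotrimazole plus chlorhexidine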
GALR2 ag confirm: GALR2 (human) agonism confirmed; shares compounds with GALR2 agonist; GALR2-expressing cells, agonist activation; activation, % at 5.6 µM; 10% of 460 active; AID 864; in the data active means activation above about 8.4%;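 further: 0% = buffer-only vehicle wells and 100% = full reference agonist response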
BLA activ ctr: activates beta-lactamase reporter in GALR2 agonist counterscreen. shares compounds with GALR2 agonist. CHO NFAT-bla reporter, beta-lactamase FRET activation. activation, % at 5.6 µM. 10% of 460 active;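 active means activation above the screen-wide mean activation plus 3 SD, cut at about 8% in these data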;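 further: 0% = DMSO with PBS wells and 100% = thapsigargin positive control wells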
An asterisk follows results filed as active; x = no result shown. A selection: hits, their analogues and other compounds. The true share with any hit is near 1.3%.

SMILES	Smad3 inh	GALR2 agonist	GALR2 blocker	S1P2 antag	S1P2 ag	Candida biofilm	GALR2 ag confirm	BLA activ ctr
CCCCC[C@@H](O)[C@@H]1C(=O)O[C@@H](C)[C@@H](O)C=C/C=C\C=CC=C/C=C(/C)[C@H](O)C[C@H](O)C[C@H](O)C[C@H](O)C[C@H](O)C[C@H](O)C[C@@H]1O	2	x	x	x	x	x	x	x
CCOc1cc(/C=N\NC(=O)Cn2nc([N+](=O)[O-])cc2C)ccc1OCc1cccc2ccccc12	18	35*	-12	-23	-4	6	-1	-3
Cc1cc(C)c2nc(NNC(=O)c3ccc(S(=O)(=O)N4CCCC(C)C4)cc3)sc2c1 (configuration not stated)	x	18*	16	x	x	x	8.2*	-2
O=C(NCCc1ccccc1)c1ccc(CS(=O)(=O)Cc2ccccc2F)o1	-8	9	-2	3	-1	2	-1	-1
O=C(CSc1ccccc1)Nc1ccc(-c2nc3ccccc3[nH]2)cc1	x	-1	-5	x	x	x	x	x
Nc1c(C(=O)c2ccc(Cl)cc2)sc2c1c(=O)[nH]c(=O)n2-c1ccccc1	x	22*	-15	x	x	x	6	4
O=C(COC(=O)CNC(=O)c1ccccc1)Nc1nc(-c2ccccc2)cs1	x	0	7	x	x	x	x	x
CCOC(=O)c1cc2cc3ccccc3cc2[nH]1	9	22*	4	15	15	1	4	11*
COc1cccc(Oc2cncnc2-c2ccc(OC)cc2O)c1	-1	0	2	-4	-8	4	x	x
O=C1CNCCCN2CCN(CCCNCC(=O)Nc3ccc(cc3)S(=O)(=O)c3ccc(cc3)NC(=O)CNCCCN3CCN(CCCNCC(=O)Nc4ccc(cc4)S(=O)(=O)c4ccc(cc4)N1)CC3)CC2	49	x	x	x	x	x	x	x
Oc1ccccc1/C=N/Nc1ncc(Br)cn1	x	-1	8	x	x	x	x	x
CCCN1C(=O)/C(=C2\SC(N3CCCCC3)=NC2=O)c2ccccc21	3	59*	2	-26	-5	2	1	0
O=c1[nH]ncn2cccc12	x	25*	-12	9	-5	x	-1	-2
COCCCNC(=O)Cn1cc2c(n1)CCC(C)C2 (configuration not stated)	15	-1	7	x	x	6	x	x
CCCN(CCC)C(=S)NC(=O)c1ccc(-c2ccccc2)cc1	x	-4	-5	1	-2	x	x	x
CCCCC(CC)C(=O)NCCCN1CCN(CCCNC(=O)C(CC)CCCC)CC1 (configuration not stated)	-3	-1	2	x	x	0	x	x
CCC(NC(=O)NCCCn1ccnc1)(C(F)(F)F)C(F)(F)F	-1	-3	7	x	x	8	x	x
O=C(Oc1ccccc1)N1CCN(c2ccc(F)cc2)CC1	4	-1	3	4	-4	x	x	x
O=C(Cc1ccccc1)NC(=S)Nc1cc(C(F)(F)F)ccc1Cl	x	8.4*	-14	1	-5	x	6	8
C=CCNC(=O)/C(C#N)=C/c1cn(-c2ccccc2)nc1-c1cccs1	x	13*	10	x	x	x	11*	5
O=[N+]([O-])c1c(NCCCO)cc(SCc2ccco2)c2nonc12	x	0	2	x	x	x	x	x
COc1ccc(/C=N/N=C2\SCC(=O)N2c2c(C)n(C)n(-c3ccccc3)c2=O)cc1OC	x	0	-4	x	x	x	x	x
O=C(N/N=C/c1ccc(-c2ccccc2[N+](=O)[O-])o1)c1cncc(Br)c1	x	-1	20	x	x	x	x	x
O=c1oc2ccccc2cc1-c1ccc(O)cc1O	x	-1	5	x	x	x	x	x
O=C1SC(SCc2ccccc2)=N/C1=C\c1ccco1	8	-2	12	11	-9	2	x	x
SMILES	Smad3 inh	GALR2 agonist	GALR2 blocker	S1P2 antag	S1P2 ag	Candida biofilm	GALR2 ag confirm	BLA activ ctr
CCN(CC)S(=O)(=O)c1ccc(N/N=C/c2cc(OC)c(OC)cc2OC)nc1	x	49*	9	x	x	x	21*	33*
Nc1c(C(=O)Nc2ccc(S(=O)(=O)N3CCCC3)cc2)sc2nc3ccc(OC(F)(F)F)cc3cc12	x	18*	6	x	x	x	7	2
CCCC(C)NS(=O)(=O)c1ccc(OC)c(C)c1 (configuration not stated)	-14	-1	-2	-8	-3	-5	x	x
Cn1c(=O)c(C(=O)CCl)c(N)n(CC2CC2)c1=O	x	-2	4	x	x	x	x	x
Cc1nn2cc(-c3ccc(-c4ccccc4)cc3)nc2s1	-7	-2	-30	8	-8	4	x	x
CC1CC(C)CN(CCCNC(=O)c2csc3c2CCCC3)C1 (configuration not stated)	-8	108*	-7	-7	-8	-1	0	-1
CC1CN(C2CCN(S(=O)(=O)c3ccccc3)CC2)CC(C)O1 (configuration not stated)	5	-1	-6	-18	1	4	x	x
CCOC(=O)/C(=C/c1ccc(N2CCC(c3ccccc3)=N2)cc1)C(C)=O	x	14*	9	x	x	x	4	11*
COc1ccc(Cc2nc(C(=O)Nc3ccc(OC)cc3)cs2)cc1	-1	27*	-5	0	-6	-3	-2	-4
O=C(Cn1c(=O)oc2cc(S(=O)(=O)N3CCCC3)ccc21)NC1CCCc2ccccc21 (configuration not stated)	4	16*	5	x	x	9	2	-2
Cc1ccc(CNC(=O)c2ccc3nc4[nH]c5ccccc5c4nc3c2)cc1	x	14*	5	x	x	x	8.7*	6
COc1cccc2cc(-c3nnc(SCC(=O)NCCc4ccccc4)n3C)oc12	0	9	6	-6	-7	6	0	0
CCOC(=O)C1CCCN(S(=O)(=O)c2ccc(OC)c3ccccc23)C1 (configuration not stated)	1	-2	-2	-14	-5	3	x	x
CC(NC1CCCC1)C(=O)Nc1ccccc1-c1ccccc1 (configuration not stated)	-2	12*	9	-10	-9	8	-1	-1
CC(=O)Nc1cccc(Oc2ncnc3scc(-c4ccc(C(C)C)cc4)c23)c1	x	-2	5	x	x	x	x	x
CCOC(CNc1c([N+](=O)[O-])c(=O)n(C)c(=O)n1C)OCC	x	-1	2	x	x	x	x	x
CC1(C)C([N+](=O)[O-])C(c2ccc(Cl)cc2)NC(c2ccc(Cl)cc2)C1[N+](=O)[O-] (configuration not stated)	x	-1	3	x	x	x	x	x
C=CCn1c(=O)/c(=C/c2cc(OC)c(OC)c(OC)c2)s/c1=C(/C#N)c1nc2ccccc2n1C	6	0	9	x	x	7	x	x
CCOC(=O)CS(=O)(=O)c1nc(-c2ccc(F)cc2)cc(C(F)(F)F)n1	-3	9.3*	51*	x	x	6	3	-9
CCN(CC)c1ccc(NC(=O)Cn2c(C(C)NC(=O)c3ccccc3)nc3ccccc32)cc1 (configuration not stated)	x	11*	-13	x	x	x	-1	-3
O=C(O)CN1C(=O)C2(OCCCO2)c2ccccc21	-26	8	-4	-20	-3	-2	0	-2

Screening results: PubChem, several laboratories
